What all share (format): functional
The test system of test [1] is Plasmodium falciparum. Kind of test: GSK_TCMDC: Inhibition of Plasmodium falciparum 3D7 in whole red blood cells, using parasite LDH activity as an index of growth. Test compounds present at 2uM.
The subject of test [2] is Plasmodium falciparum. Kind of test: GSK_TCMDC: Inhibition of Plasmodium falciparum Dd2 in whole red blood cells, using parasite LDH activity as an index of growth. Test compounds present at 2uM.
Test [3] deals with HepG2. Kind of test: GSK_TCMDC: Percent inhibition of human HepG2 cell line. Test compounds present at 10uM.

Usually Inhibition stands for how much of the control response was suppressed. Low values mean a response near the control, high ones a response far below the control. For the compound `CC1(C)[C@H]2CC[C@@H](CNc3nc(NCCc4c[nH]cn4)nc(Nc4ccc(Oc5ccccc5)cc4)n3)[C@@H]1C2`, the Inhibition in test [1] stood at 99%; in test [2], 86%; in test [3], 2%.

Regarding `Cn1nccc1C(=O)NCCNCc1ccc(-c2cccc(-c3nc4ccccc4[nH]3)c2)cc1.O=C(O)C(F)(F)F`, the values for the Inhibition in test [1], in test [2] and in test [3] were 100%, 87% and 35%, respectively.

Regarding `COc1ccc(CNCc2ccc(F)cc2)cc1-c1ccc(S(=O)(=O)NCCN2CCCC2)cc1.O=C(O)C(F)(F)F`, the Inhibition in test [1] is 91%; in test [2] it was 25%; in test [3], 38%.

Consider `COc1ccc(Nc2nccc(-c3cccc(NC(=O)c4cc5cc(F)ccc5[nH]4)c3)n2)cc1`, for which the figures for the Inhibition in test [1], in test [2] and in test [3] were 92%, 37% and 3%, respectively.

Consider `Cl.FC(F)(F)c1cc(Nc2ncnc3ccc(Br)cc23)ccc1OCc1ccccc1`, for which the figures for the Inhibition in test [1], in test [2] and in test [3] were 87%, 9% and 12%, respectively.

As for `Cc1cc(CN2CC[C@H](NC(=O)c3ccc(Cl)c(Cl)c3)C2)ccc1OCCN1CCNCC1.O=C(O)C(F)(F)F`, the Inhibition stood at 94% in test [1], 1% in test [2] and 15% in test [3].

Consider `CN(C)Cc1ccc(-c2ccc3ccnc(N)c3c2)cc1`, for which the Inhibition in test [1] is given as 100%; in test [2], 100%; in test [3], 20%.

As to `CCc1cn2c3c(cc(C(=O)N[C@@H](Cc4ccccc4)[C@H](O)CNC4CCCC4)cc13)N(C)S(=O)(=O)CC2`, the Inhibition was 100% in test [1], 99% in test [2] and 6% in test [3].

`CCc1cn2c3c(cc(C(=O)N[C@@H](Cc4ccccc4)[C@H](O)CNC(C)(C)CCCC(C)C)cc13)N(C)S(=O)(=O)C2.O=CO`: the Inhibition in test [1] amounted to 98%; in test [2], 98%; in test [3] it was 71%.

Regarding `Cc1nc(N)nc(N)c1OCCCOc1ccccc1Br.Cl`, the Inhibition in test [1] amounted to 94%; in test [2], 96%; in test [3] it was 57%.

As for `COc1ccc(-c2ccc(NC(=O)c3cccc(C#N)c3)cc2)cc1CN(C)C.O=C(O)C(F)(F)F`, the Inhibition is given as 100% in test [1], 10% in test [2] and 11% in test [3].

On to `CCN(CC)CCN(Cc1ccc(-c2ccc(C(F)(F)F)cc2)cc1)C(=O)Cn1nc(-c2ccc(C(F)(F)F)cc2)ccc1=O`, for which the Inhibition in test [1] was determined as 100%; in test [2] it was 83%; in test [3] it was 44%.

As to `CCCCC(=O)NC(c1cccs1)c1cc(Cl)c2cccnc2c1O` (centres undefined), the Inhibition came to 93% in test [1], 90% in test [2] and 50% in test [3].

Consider `COc1ccc(Cl)cc1N1CCN(CCCNC(=O)c2ccc(-c3nc4cc(Cl)c(C)cc4[nH]3)c(F)c2)CC1`, for which the Inhibition in test [1] was 99%; in test [2] it was 91%; in test [3] it was 0%.

`COc1cc2ccccc2c(CNCCCCCCNCc2c(OC)c(OC)cc3ccccc23)c1OC.CS(=O)(=O)O`: the Inhibition is 95% in test [1], 89% in test [2] and 100% in test [3].

Regarding `COCCNCC(O)Cn1c2ccc(Cl)cc2c2cc(Cl)ccc21` (centres undefined), the figures for the Inhibition in test [1], in test [2] and in test [3] were 95%, 74% and 15%, respectively.

As to `COc1cccc(CCNc2nc(NCc3ccccc3)c3cc(OC)c(OC)cc3n2)c1`, the Inhibition in test [1] is on record as 100%; in test [2], 99%; in test [3] it was 20%.

In the case of `CCn1cc(CN2CCCC(C(=O)Nc3ccc(-c4nc5ccccc5[nH]4)cc3)C2)c(C)n1` (centres undefined), the Inhibition stood at 100% in test [1], 28% in test [2] and 22% in test [3].

`COc1ccc2ncc(F)c(CCN3CCC(CNCc4cccc5c4OCO5)CC3)c2n1.Cl`: the figures for the Inhibition in test [1], in test [2] and in test [3] were 93%, 37% and 39%, respectively.

`Cc1nnc(-c2cccc(Nc3ccnc4cc(-c5nccs5)ccc34)c2)o1.Cl`: the Inhibition in test [1] turned out to be 95%; in test [2] it was 89%; in test [3] it was 38%.

With `O=C(O)C(F)(F)F.O=S(=O)(NCCN1CCCC1)c1cccc(-c2cccc(CNCCc3cccs3)c2)c1`, the Inhibition in test [1] amounted to 100%; in test [2], 45%; in test [3] it was 30%.

Consider `C(=Cc1ccccc1)C=NN=c1cc[nH]c2ccccc12`, for which the values for the Inhibition in test [1], in test [2] and in test [3] were 100%, 100% and 24%, respectively.

As for `Cc1ccc(NC(=N)Nc2ncccc2OCc2c(F)cccc2Cl)cc1`, the Inhibition in test [1] is 86%; in test [2], 54%; in test [3] it was 78%.

Regarding `O=C(Cc1ccsc1)NCC(c1ccccc1Cl)c1c[nH]c2ccccc12` (centres undefined), the Inhibition in test [1] came to 86%; in test [2], 71%; in test [3] it was 0%.

For `CN1CCN(c2ccc(Nc3ncc([N+](=O)[O-])c(Nc4ccccc4O)n3)cc2)CC1.O=C(O)C(F)(F)F`, the Inhibition in test [1] is 100%; in test [2] it was 97%; in test [3] it was 98%.

As to `N=C(N)NN=CC(=O)Nc1cc([N+](=O)[O-])cc([N+](=O)[O-])c1.O=S(=O)(O)O`, the Inhibition is 100% in test [1], 0% in test [2] and 0% in test [3].

For the compound `CCCC(C)NC[C@@H](O)[C@H](Cc1ccccc1)NC(=O)c1cc(C2CCCC2)cc(N2CCCCS2(=O)=O)c1.Cl` (some centres undefined), the Inhibition in test [1] is reported as 98%; in test [2] it was 99%; in test [3], 8%.

For the compound `Cc1cc(N2CCCCC2)nc2ccc(NC(=O)c3cc(=O)c4ccccc4o3)cc12`, the Inhibition in test [1] was determined as 98%; in test [2], 19%; in test [3], 15%.

(Values after ChEMBL document CHEMBL1157539, “Thousands of chemical starting points for antimalarial lead identification” (Nature, 2010).)
